Test results: PubChem BioAssay (NCATS)
Records with an inconclusive call do not appear. Entries that show only a call come without a potency. The source made the active and inactive calls. Calls follow the shape of the dose curve; as a rule, active = well fitted inhibition curve with a large enough effect; inconclusive = small, poorly fitted or top-dose-only effect; inactive = no such curve, though single readings can be large or run the other way.

molecular target: Retinaldehyde dehydrogenase 3 (Homo sapiens) (UniProt P47895); assay: qHTS for Inhibitors of the Aldehyde Dehydrogenase Family (ALDH1A3) Primary screen (AID 2061315); details: ALDH inhibition qHTS; series mostly up to 56 µM

Row | Compound | Potency
1 | O=C(O)c1ccc2c(c1)C(=O)N([C@H](Cc1ccc([N+](=O)[O-])cc1)C(=O)O)C2=O | inactive
2 | Cn1c(=O)c2c(nc(OC3CCN(C(=O)C4CC4)CC3)n2CCC(C)(C)C)n(C)c1=O | inactive
3 | COc1cc(OC)cc(-c2nnc3n2N=C(c2ccccc2OC)CS3)c1 | inactive
4 | O=C([C@H](Cc1ccc(O[S+](=O)([O-])c2cccc3cnccc23)cc1)N[S+](=O)([O-])c1cccc2cnccc12)N1CCN(Cc2ccccc2)CC1 | inactive
5 | COc1cc(OC)c(C(CC(=O)N2CC(C)CC(C)C2)c2ccc3c(c2)OCO3)c(OCC(N)=O)c1 (stereo not given) | inactive
6 | CCOc1ccc(CCNC(=O)c2cccc(C(=O)c3ccccc3)c2)cc1OCC | inactive
7 | Cc1ccccc1S(=O)(=O)N1CCN(S(=O)(=O)c2ccc3c(c2)OCCO3)CC1 | inactive
8 | Cn1c2cc(Br)sc2c2cnn(Cc3ccc(F)cc3)c(=O)c21 | inactive
9 | COc1cc(O)c(C(CC(=O)N2CCCC(C(=O)N3CCCCC3)C2)c2ccc3c(c2)OCO3)c(OC)c1 (stereo not given) | inactive
10 | Cc1cc(NS(=O)(=O)c2ccc(NC(=O)Cc3ccc(F)c(Cl)c3)cc2)no1 | inactive
11 | c1ccc(C2Nc3cccc4cccc(c34)N2)cc1 | inactive
12 | Cc1cc(C)nc(NC(=S)N2CCN(c3cc(Cl)c(Cl)cc3Cl)CC2)c1 | inactive
13 | COc1cccc(CN(C)c2ccc([S+](=O)([O-])Nc3nccs3)cc2)c1O | inactive
14 | Cc1ccc(S(=O)(=O)N2CCN(S(=O)(=O)c3ccc4c(c3)OCCO4)CC2)cc1 | inactive
15 | Cn1nnnc1Sc1ncnc2scc(-c3cccc(Cl)c3)c12 | inactive
16 | CCOc1ccc(CCNC(=O)c2cc3sccc3n2Cc2ccc(Cl)c(F)c2)cc1OCC | inactive
17 | Cc1ccc(C(=O)NC(c2ccco2)c2cc(Cl)c3cccnc3c2O)cc1 (stereo not given) | inactive
18 | Cn1c2ccsc2c2ncn(Cc3ccccc3F)c(=O)c21 | inactive
19 | COc1ccc(S(=O)(=O)N2CCN(S(=O)(=O)c3ccc(OC)cc3)CC2)cc1 | inactive
20 | Cc1cc(-c2nc(Nc3ccc(F)c(F)c3)c3ccccc3n2)ccn1 | inactive

Row | Compound | Potency
21 | CC(C)c1ccccc1-c1ncc(F)c(NCc2ccc(-c3cccnc3)s2)n1 | inactive
22 | COc1ccc(-c2ccc3nnc(-c4ccccc4OC)n3n2)cc1OC | inactive
23 | O=C(Nc1ccccn1)c1sc2ccc([N+](=O)[O-])cc2c1Cl | inactive
24 | O=C1c2ccccc2C(=O)N1c1ccncc1 | inactive
25 | Cc1csc(CNc2ncnc3ccc(-c4cccnc4)cc23)c1 | inactive
26 | Cc1ccccc1CSc1nc2ncc(Br)cc2[nH]1 | inactive
27 | O=C(NCCCCN1CCN(c2cccc(Cl)c2Cl)CC1)c1cc2ccccc2s1 | inactive
28 | C/C=C(\C)[C@@H]1C(C)=C[C@@H]2[C@H]([C@@H]1/C=C/C=C/C(=O)O)[C@@H](C)CC[C@@H]2O | inactive
29 | Cc1cc(C)nc(NC(=S)N2CCN(c3cc(C(F)(F)F)nc4ccccc34)CC2)c1 | inactive
30 | Cn1cnc(CCNc2ncnc3ccc(-c4ccc5c(c4)OCO5)cc23)c1 | inactive
31 | Fc1ccc(Nc2nc(-c3ccncc3F)nc3ccccc23)cc1F | inactive
32 | Cc1nc(NCc2ccccc2)c2nc(-c3ccccc3)n(CCN3CCCC3)c2n1 | inactive
33 | Cc1cccc(-n2cnc3cc(C(=O)N4CCCC(c5ccccc5)C4)ccc32)c1 (stereo not given) | inactive
34 | S=P(c1ccccc1)(c1ccccc1)c1c[n+](C/C=C/c2ccccc2)c2ccccn12 | inactive
35 | Cc1cc(C)n2ncc(C(=O)Nc3ccccc3C)c2n1 | inactive
36 | COc1ccc(C(=O)N(Cc2ccccc2)Cc2ccccc2)c(O)c1 | inactive
37 | COCCCc1cc(F)c(S(=O)(=O)N2CCN(S(=O)(=O)c3ccc4c(c3)OCCO4)CC2)cc1F | inactive
38 | O=[S+]([O-])(c1c(F)cccc1F)N1CCN([S+](=O)([O-])c2c(F)c(F)c(F)c(F)c2F)CC1 | inactive
39 | CCNC(=O)c1ccc(-c2ccc3ncnc(NCc4ccc(C)o4)c3c2)o1 | inactive
40 | O=C(Cn1nc(-c2cccnc2)ccc1=O)NCCc1ccccc1 | inactive
